Over roughly 18,000 sequences, “TetR repression strength (sort-seq, GFP reporter)” has its median near 0.23; the highest 2% begin near 0.68. Only a selection was taken, and the highest values are over-represented in it overall.
These sequences were tested against TetR (class B, Tn10) (UniProt P04483) (assay: TetR repression strength (sort-seq, GFP reporter) (relative to tetO2 = 1); higher = stronger repression). Settings: E. coli.
How it was run: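 In LB with 50 µg/mL chloramphenicol, E. coli SIG10-MAX holding a low-copy library with eight randomized operator positions between a constitutive promoter and sfGFP, plus constitutive TetR, grew for 5 h at 37 °C. FACS then sorted 10^6 cells into 13 fluorescence bins for Illumina sequencing of each bin. Repression strength equals the top bin index plus one less the read-weighted mean bin, normalized to the unaltered operator. Values from three independent transformations were averaged when reads were ≥30 in every replicate and the CV was ≤0.5.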

TetR (class B, Tn10), sequence (P04483 whole entry): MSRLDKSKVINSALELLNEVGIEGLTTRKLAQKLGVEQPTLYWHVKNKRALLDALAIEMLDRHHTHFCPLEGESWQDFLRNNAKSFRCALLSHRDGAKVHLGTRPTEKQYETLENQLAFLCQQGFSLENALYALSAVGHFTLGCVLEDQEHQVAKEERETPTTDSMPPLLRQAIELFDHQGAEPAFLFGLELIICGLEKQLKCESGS

Q: For TCCCCGCCAGTGACCGAGA, which TetR repression strength is on record?
A: 0.207

Q: How did the TetR repression strength turn out when TCCCGGAAAGTCACAGAGA was run?
A: 0.108

Q: TCCCTATAAGTCCTCGAGA was tested. Which TetR repression strength did it give?
A: 0.529

Q: For TCCCTATCAGTGTAGGAGA, which TetR repression strength is on record?
A: 0.484

Q: For TCCCCATCAGTGCTGGAGA, which TetR repression strength is on record?
A: 0.157

Q: TCCCTTAAAGTACTCGAGA was tested. Which TetR repression strength did it give?
A: 1.16

Q: With TCCCCAGCAGTGATGGAGA as the sequence, how does the TetR repression strength read?
A: 0.2

Q: TCCCCAAAAGTCTTGGAGA was tested. Which TetR repression strength did it give?
A: 0.681

Q: For TCCCTAAGAGTTGGTGAGA, which TetR repression strength is on record?
A: 0.137

Q: For TCCCAAGCAGTGACAGAGA, which TetR repression strength is on record?
A: 0.432

Q: With TCCCAGGAAGTCGTTGAGA as the sequence, how does the TetR repression strength read?
A: 0

Q: For TCCCAGTTAGTGGGTGAGA, which TetR repression strength is on record?
A: 0.172

Q: How did the TetR repression strength turn out when TCCCCTTGAGTGGACGAGA was run?
A: 0.325

Q: With TCCCTCCAAGTGGGAGAGA as the sequence, how does the TetR repression strength read?
A: 0.14

Q: Which TetR repression strength does the source give for TCCCTTAAAGTCTAAGAGA here?
A: 0.539

Q: How did the TetR repression strength turn out when TCCCCTCAAGTCGAGGAGA was run?
A: 0.125

Q: TCCCACATAGTCTTTGAGA was tested. Which TetR repression strength did it give?
A: 0.244

Q: TCCCTGAGAGTTCGCGAGA was tested. Which TetR repression strength did it give?
A: 0.0305

Q: TCCCCGGGAGTGAGGGAGA was tested. Which TetR repression strength did it give?
A: 0.13

Q: With TCCCGCTCAGTGCCAGAGA as the sequence, how does the TetR repression strength read?
A: 0.801

Q: With TCCCGTCGAGTAGGGGAGA as the sequence, how does the TetR repression strength read?
A: 0.127

Q: With TCCCTCGGAGTCTGCGAGA as the sequence, how does the TetR repression strength read?
A: 0.522

Q: Which TetR repression strength does the source give for TCCCAAACAGTTTGTGAGA here?
A: 0.0981

Q: TCCCTAGAAGTTATGGAGA was tested. Which TetR repression strength did it give?
A: 0.315

Q: TCCCTAAGAGTAAAAGAGA was tested. Which TetR repression strength did it give?
A: 0.839

Q: How did the TetR repression strength turn out when TCCCCAATAGTTAGGGAGA was run?
A: 0.699

Q: TCCCTGTGAGTGGACGAGA was tested. Which TetR repression strength did it give?
A: 0.227

Q: Which TetR repression strength does the source give for TCCCTATCAGTGCTGGAGA here?
A: 0.86

Q: With TCCCTCGTAGTCTGCGAGA as the sequence, how does the TetR repression strength read?
A: 0.447

Q: How did the TetR repression strength turn out when TCCCGCGAAGTTGTTGAGA was run?
A: 0.112

Q: TCCCACGGAGTGTGGGAGA was tested. Which TetR repression strength did it give?
A: 0.15

Q: TCCCGTTAAGTTCCTGAGA was tested. Which TetR repression strength did it give?
A: 0.721

Q: For TCCCCGTCAGTGCGAGAGA, which TetR repression strength is on record?
A: 0.69

Q: How did the TetR repression strength turn out when TCCCTTACAGTCCACGAGA was run?
A: 0.808

Q: TCCCTACGAGTCCTCGAGA was tested. Which TetR repression strength did it give?
A: 1.14

Q: Which TetR repression strength does the source give for TCCCTGGAAGTGGGGGAGA here?
A: 0.208

Q: With TCCCTTCTAGTCTAAGAGA as the sequence, how does the TetR repression strength read?
A: 0.306

Q: For TCCCGGGTAGTGGTGGAGA, which TetR repression strength is on record?
A: 0.277

Q: Which TetR repression strength does the source give for TCCCGGATAGTGGGTGAGA here?
A: 0.0875

Q: With TCCCTGCTAGTGATAGAGA as the sequence, how does the TetR repression strength read?
A: 0.638

Q: How did the TetR repression strength turn out when TCCCAATCAGTGACAGAGA was run?
A: 0.723

Q: With TCCCTTCAAGTTCTGGAGA as the sequence, how does the TetR repression strength read?
A: 1.03

Q: TCCCGGGCAGTATTCGAGA was tested. Which TetR repression strength did it give?
A: 0.136

Q: Which TetR repression strength does the source give for TCCCTAACAGTGATTGAGA here?
A: 0.745

Q: How did the TetR repression strength turn out when TCCCTGAGAGTCGATGAGA was run?
A: 0.237

Q: For TCCCGATAAGTGAGTGAGA, which TetR repression strength is on record?
A: 0.375

Q: How did the TetR repression strength turn out when TCCCGTGGAGTCGTGGAGA was run?
A: 0.209

Q: How did the TetR repression strength turn out when TCCCTACTAGTCCTCGAGA was run?
A: 1.12

Q: With TCCCCTAGAGTGCAAGAGA as the sequence, how does the TetR repression strength read?
A: 0.552

Q: How did the TetR repression strength turn out when TCCCGGCGAGTAGAAGAGA was run?
A: 0.418

Q: With TCCCTATCAGTGGGTGAGA as the sequence, how does the TetR repression strength read?
A: 0.554

Q: How did the TetR repression strength turn out when TCCCCAGCAGTGGGCGAGA was run?
A: 0.125

Q: With TCCCCATTAGTACGTGAGA as the sequence, how does the TetR repression strength read?
A: 0.214

Q: With TCCCTTAGAGTGGTCGAGA as the sequence, how does the TetR repression strength read?
A: 0.215

Q: How did the TetR repression strength turn out when TCCCCACTAGTGGCGGAGA was run?
A: 0.514

Q: For TCCCGATAAGTTTACGAGA, which TetR repression strength is on record?
A: 0.495

Q: TCCCGGCTAGTAGTTGAGA was tested. Which TetR repression strength did it give?
A: 0.295

Q: Which TetR repression strength does the source give for TCCCCTTTAGTTCGGGAGA here?
A: 0.339

Q: For TCCCTGCGAGTGGGGGAGA, which TetR repression strength is on record?
A: 0.264

Q: Which TetR repression strength does the source give for TCCCGTTGAGTGTATGAGA here?
A: 0.181

Q: TCCCTATTAGTGCTAGAGA was tested. Which TetR repression strength did it give?
A: 0.466

Q: For TCCCGAAGAGTTGTTGAGA, which TetR repression strength is on record?
A: 0.233

Q: For TCCCATGGAGTGTTAGAGA, which TetR repression strength is on record?
A: 0.246

Q: With TCCCTGTAAGTCGTGGAGA as the sequence, how does the TetR repression strength read?
A: 0.309

Q: For TCCCCTACAGTTCATGAGA, which TetR repression strength is on record?
A: 0.189

Q: Which TetR repression strength does the source give for TCCCTGTTAGTTGTAGAGA here?
A: 0.271

Q: With TCCCGATGAGTTAGCGAGA as the sequence, how does the TetR repression strength read?
A: 0.201

Q: TCCCCGCGAGTTGTAGAGA was tested. Which TetR repression strength did it give?
A: 0.0957

Q: How did the TetR repression strength turn out when TCCCTCACAGTGATAGAGA was run?
A: 0.513

Q: For TCCCGCCAAGTCCCTGAGA, which TetR repression strength is on record?
A: 0.389

Q: With TCCCGGTAAGTAGCTGAGA as the sequence, how does the TetR repression strength read?
A: 0.208

Q: TCCCCAGGAGTGTCTGAGA was tested. Which TetR repression strength did it give?
A: 0.273

Q: Which TetR repression strength does the source give for TCCCGCGGAGTGACGGAGA here?
A: 0.38

Q: TCCCGGGGAGTGCTGGAGA was tested. Which TetR repression strength did it give?
A: 0.359

Q: How did the TetR repression strength turn out when TCCCTACCAGTGATTGAGA was run?
A: 0.511

Q: With TCCCAGCTAGTGAGTGAGA as the sequence, how does the TetR repression strength read?
A: 0.716

Q: Which TetR repression strength does the source give for TCCCTGGTAGTGGAGGAGA here?
A: 0.101

Q: For TCCCGGTCAGTGAGAGAGA, which TetR repression strength is on record?
A: 0.591

Q: For TCCCTTCAAGTTTGAGAGA, which TetR repression strength is on record?
A: 0.185

Q: TCCCCTGTAGTAGGGGAGA was tested. Which TetR repression strength did it give?
A: 0.261

Q: Which TetR repression strength does the source give for TCCCAGACAGTGCGAGAGA here?
A: 0.219

Q: TCCCGAGCAGTATCGGAGA was tested. Which TetR repression strength did it give?
A: 0.138

Q: With TCCCAGGGAGTGGAAGAGA as the sequence, how does the TetR repression strength read?
A: 0.235

Q: Which TetR repression strength does the source give for TCCCTAGCAGTTGAGGAGA here?
A: 0.0558

Q: Which TetR repression strength does the source give for TCCCAATCAGTCAAAGAGA here?
A: 0.676

Q: With TCCCACCGAGTACGGGAGA as the sequence, how does the TetR repression strength read?
A: 0.135

Q: With TCCCGGTCAGTCACCGAGA as the sequence, how does the TetR repression strength read?
A: 0.669

Q: Which TetR repression strength does the source give for TCCCGCCAAGTCCGGGAGA here?
A: 0.21

Q: For TCCCTTCCAGTTCACGAGA, which TetR repression strength is on record?
A: 0.325

Q: TCCCCAACAGTCTTGGAGA was tested. Which TetR repression strength did it give?
A: 0.692

Q: With TCCCGTTCAGTGATCGAGA as the sequence, how does the TetR repression strength read?
A: 0.724

Q: How did the TetR repression strength turn out when TCCCTCACAGTGTGGGAGA was run?
A: 1.22

Q: TCCCTTCTAGTTTTTGAGA was tested. Which TetR repression strength did it give?
A: 0.415

Q: Which TetR repression strength does the source give for TCCCTATTAGTGGTGGAGA here?
A: 0.0415

Q: Which TetR repression strength does the source give for TCCCACGAAGTGCCTGAGA here?
A: 0.486

Q: Which TetR repression strength does the source give for TCCCTATTAGTAATTGAGA here?
A: 0.416

Q: With TCCCTATGAGTGCTTGAGA as the sequence, how does the TetR repression strength read?
A: 0.335

Q: For TCCCTTGGAGTAGGGGAGA, which TetR repression strength is on record?
A: 0.274

Q: Which TetR repression strength does the source give for TCCCTTTAAGTTCTCGAGA here?
A: 0.271

Q: TCCCTTTCAGTAATAGAGA was tested. Which TetR repression strength did it give?
A: 0.745

Q: TCCCAAGGAGTGATAGAGA was tested. Which TetR repression strength did it give?
A: 0.977

Q: Which TetR repression strength does the source give for TCCCGTACAGTTCATGAGA here?
A: 1.18

Q: For TCCCTGAAAGTGACGGAGA, which TetR repression strength is on record?
A: 0.506

Reference: a collection of fitness landscapes (doi:10.1038/s41467-024-54723-y)
